Screening results deposited in PubChem BioAssay by National Center for Advancing Translational Sciences (NCATS).
Compounds with a hit are over-represented: about 2.2% of the library has one in this group of screens.
Giardia kill: Giardia lamblia killing | Giardia lamblia trophozoite viability | activity change, % at 7.66 µM, hits read low | 340,000 compounds, 0.15% hits | AID 540267; in the data active = activity change below about -80%; inconclusive = between about -30% and that limit;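 also: parasites exposed to compound for two days anaerobically before the ATP read; % is scaled to controls: 0 for no effect and ±100 for the full control effect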
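Giardia trophozoites, 100 cells per well, were exposed to compounds for 48 hrs at 37 deg C under anaerobic conditions; viability was then read as ATP content by bioluminescence after 15-30 min at room temperature.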
TrxR1 substrate: rat thioredoxin reductase 1 substrate activity; Potency, µM (titrated, usually from 114 µM), for inactives: at the highest dose activity change, negative = substrate turnover; purified TrxR1 substrate turnover, NADPH consumption readout; 390,000 compounds, 0.01% hits; also: potency is read from the fitted curve at half-maximal effect; % is scaled to controls: 0 for no effect and ±100 for the full control effect; nearly all actives have a fitted effect of over 50% in size
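Rat TrxR1, dispensed at 90 nM, was prereduced with 400 uM NADPH (final) for 5 min at ~22 deg C, then incubated with compound 15 min before 400 uM selenite. A first-read NADPH fluorescence drop versus no-compound background flagged substrates.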
BRCA1 expr up: activators of BRCA1 expression. AID 624202. MCF7-BRCA1-FFLuc reporter, luminescence, 48 h; response scale: scaled: vehicle 0%, 10 µM genistein 100%. 380,000 compounds, 1.1% hits. Potency, µM (titrated, usually from 46.1 µM), without a hit: top-dose activation, usual class: activators; also: potency is read from the fitted curve at half-maximal effect; nearly all actives have a fitted effect of over 80% in size
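First, MCF7-BRCA1-FFLuc cells (2000/well) attach for 2 h; next, compounds are pin-added and incubated 48 h at 37 °C; finally, luciferase reagent is added and luminescence read after 15 min.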
IL-2 act: IL-2 activation; activation, % (series mostly up to about 46 µM); IL-2 activation reporter assay, cell-based qHTS; stimulated with anti-CD3/CD4/CD28 beads; in transgenic mouse T cells; AID 652025; 360,000 compounds, 0.065% hits; in the data active = activation above about 50%; inconclusive = mostly about 30% to 49%; also: 0% is about no effect
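Using fluorescent plate cytometry, EGFP and DsRed are detected in transgenic mouse T cells stimulated 18 h at 37 degrees C with antibody-coated beads after 60 min compound pretreatment.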
TrxR1 inh: rat TrxR1 inhibition; 390,000 compounds, 1% hits; O89049; AID 588453; recombinant rTrxR1, NADPH fluorescence consumption, selenite substrate; Potency, µM (series often up to 114 µM), inactives show at the top dose activity change, negative = inhibition, actives largely listed as inhibitors; also: potency is read from the fitted curve at half-maximal effect; % is scaled to controls: 0 for no effect and ±100 for the full control effect; nearly all actives have a fitted effect of over 65% in size
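Rat TrxR1 (90 nM in the dispensed reagent) was pre-reduced with 400 uM NADPH for 5 min at room temperature, then incubated with compound for 15 min. After 400 uM selenite was added, NADPH fluorescence (Ex 340/Em 450 nm) was followed for 8 min.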
IDH1 R132H inh: human IDH1 R132H inhibition. IDH1-R132H enzyme, NADPH consumption, diaphorase/resazurin fluorescence. 390,000 compounds, 0.093% hits. O75874. Potency, µM (series often up to 76.6 µM), for inactives: at the top dose activity change, negative = inhibition, actives largely listed as inhibitors; also: potency is read from the fitted curve at half-maximal effect; % is scaled to controls: 0 for no effect and ±100 for the full control effect; nearly all actives have a fitted effect of over 65% in size
Target sequence (O75874 whole entry R132H, stated change not applied): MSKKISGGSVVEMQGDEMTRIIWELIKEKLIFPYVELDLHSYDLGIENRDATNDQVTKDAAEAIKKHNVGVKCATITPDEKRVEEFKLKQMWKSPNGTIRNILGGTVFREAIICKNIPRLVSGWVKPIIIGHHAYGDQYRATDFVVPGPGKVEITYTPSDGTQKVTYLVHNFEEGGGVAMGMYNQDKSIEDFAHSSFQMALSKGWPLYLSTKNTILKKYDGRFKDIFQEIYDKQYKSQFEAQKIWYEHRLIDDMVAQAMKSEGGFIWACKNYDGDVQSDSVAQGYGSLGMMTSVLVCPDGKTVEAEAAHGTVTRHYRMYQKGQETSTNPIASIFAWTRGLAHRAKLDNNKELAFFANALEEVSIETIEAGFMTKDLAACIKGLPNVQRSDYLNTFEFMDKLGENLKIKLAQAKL
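IDH1-R132H (0.5 ug/mL) preincubated 30 min with compound, then NADPH (0.016 mM) and alpha-KG (2 mM) added; 80 min at RT, pH 7.5. Remaining NADPH coupled via diaphorase/resazurin to fluorescence (540/590 nm); concentration-response curves normalized to no-enzyme control.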
IDH1 autofl: counter-screen for mutant IDH1 inhibitors: fluorescence interference; shares compounds with IDH1 R132H inh; Resorufin detection reagent fluorescence interference, cell-free; inhibition of signal, % at 51.2 µM; 750 tested, under 10 active;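 also: 0% = wells with normal resorufin and full inhibition = wells lacking resorufin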
WT IDH1 inh: selectivity of mutant IDH1 inhibitors: human wild-type IDH1; 750 compounds, 9% hits; Potency, µM (titrated, usually from 115 µM), for the others: at the highest dose activity change, negative = inhibition, hits mostly inhibitors; shares compounds with IDH1 R132H inh; AID 623995; WT IDH1 enzyme, NADPH diaphorase/resazurin fluorescence;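 also: potency is read from the fitted curve at half-maximal effect; 0% = full WT IDH1 enzyme control and full inhibition = no enzyme wells; nearly all actives have a fitted effect of over 55% in size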
Target sequence (O75874 whole entry, looked up): as the sequence (O75874 whole entry R132H, stated change not applied) above, with H132R counted along it
IDH1 R132H conf: inhibits human mutant IDH1 enzyme in cherrypick confirmation. 750 compounds, 83% hits. IDH1 R132H enzyme, NADPH diaphorase/resazurin fluorescence. AID 624002. Potency, µM (titrated, usually from 76.6 µM), for inactives: at the highest dose activity change, negative = inhibition, hits mostly inhibitors. shares compounds with IDH1 R132H inh; also: potency is read from the fitted curve at half-maximal effect; nearly all actives have a fitted effect of over 50% in size
Numbers without * were called inactive; ? = inconclusive; · = no result shown; [ ] = remark or other dose. Unless noted, calls follow the shape of the dose curve; as a rule, active = well fitted curve in the direction sought with a large enough effect; inconclusive = small, poorly fitted or top-dose-only effect, or another doubt; inactive = no such curve, though single readings can be large; an effect the other way counts as inactive or inconclusive.

SMILES	Giardia kill	TrxR1 substrate	BRCA1 expr up	IL-2 act	TrxR1 inh	IDH1 R132H inh	IDH1 autofl	WT IDH1 inh	IDH1 R132H conf
Cc1cccn2c(=O)c(/C=C(\C#N)S(=O)(=O)c3ccccc3)c(N3CCC(C(N)=O)CC3)nc12	1	3%	-16%	-1	14%	?	1	-1%	40µM*
COc1ccc(-c2c(C)nc(N)nc2-c2ccc(OCc3ccc(C)cc3)cc2O)cc1OC	-10	-10%	-22%	0	-12%	?	-5	6%	?
CCOc1cc(C2c3c(-c4ccccc4O)n[nH]c3C(=O)N2CCc2ccccc2)ccc1O (configuration not stated)	·	-10%	·	·	-2%	?	-3	9%	?
CCOC(=O)c1ccccc1NC(=O)c1cn(CC(C)C)c(=O)c2cc(OC)c(OC)cc12	·	9%[2.29 µM]	1%	·	14%	45µM*	-7	1%	14µM*
COc1ccc(N(C(=O)Cc2cccs2)C(C(=O)NC2CCCCC2)c2cccn2C)cc1 (configuration not stated)	-8	-1%	-30%	0	4%	?	-3	15%	40µM*
COc1cc(NC(=O)c2cccc([N+](=O)[O-])c2)ccc1NC(=O)c1ccco1	-1	-1%[57.1 µM]	91%	-3	7%[57.1 µM]	6%	·	·	·
O=C(NN=C1CCN(Cc2ccccc2)CC1)c1ccccc1O	-1	3%[57.1 µM]	-11%	-1	-7%[57.1 µM]	9%	·	·	·
CC(C)Oc1ccc(C(=O)NC2CCS(=O)(=O)C2)cc1 (configuration not stated)	7	0%	0%	-1	6%	-1%	·	·	·
COc1cccc(OCc2nc3ccccc3n2Cc2ccccc2C)c1	·	-8%	·	·	2%	19%	·	·	·
NC(=O)c1c(NC(=O)c2ccncc2)sc2c1CCCC2	?	-7%	48%	-3	-4%	-8%	·	·	·
Cn1cccc1C(C(=O)NC1CCCCC1)N(C(=O)Cc1cccs1)c1ccc2c(c1)OCO2 (configuration not stated)	13	-3%[57.1 µM]	0%	-2	17%	?	7	0%	11µM*
CCN(CC)c1ccc(-c2nc(-c3ccccc3C)no2)cc1[N+](=O)[O-]	·	-4%	44%	·	2%	6%	·	·	·
COc1cc(Br)cc(/C=N/N(CCO)C2=NS(=O)(=O)c3ccccc32)c1OC	30	-3%	-57%	0	16%	13µM*	-7	0%	25µM*
CCNC(=S)Nc1cc(OCC)c(NC(=O)c2ccco2)cc1OCC	7	-1%	0%	0	12%	1%	·	·	·
NNc1nnnc2c1sc1nc(N3CCOCC3)c3c(c12)CCCC3	-4	0%	0%	-1	-19%	52µM*	-2	-15%	?
Cn1c(NCc2ccccc2F)nc2ccccc21	·	-3%	·	·	-8%	-10%	·	·	·
Cc1ccc(S(=O)(=O)N=Nc2c(O)[nH]c3ccccc23)cc1C	-1	-6%[57.1 µM]	-12%	-3	-17%[57.1 µM]	46µM*	1	217%	45µM*
CC(C)CC(=O)N(c1nnc(-c2cccnc2)s1)C1CCCC1	?	7%	-2%	-1	10%	5%	·	·	·
O=C(O)CCN1C(=O)/C(=C2\C(=O)N(Cc3ccc(F)cc3)c3ccccc32)SC1=S	5	-6%	0%	-5	-1%	9.3µM*	-1	-12%	4µM*
Cc1ccc(Nc2cc(C)nc3nncn23)c(C)c1	·	-7%	·	·	-8%	5%	·	·	·
O=C(NC1CCCCC1)C(c1ccncc1)N(C(=O)c1ccco1)c1ccc(F)cc1 (configuration not stated)	11	2%	-4%	1	3%	?	1	-1%	40µM*
Clc1ccc(CSc2nc3ccncc3[nH]2)cc1	?	11%[57.1 µM]	?	-2	19%[57.1 µM]	11%	·	·	·
Cc1cc(C)cc(N(C(=O)c2ccco2)C(C(=O)NC2CCCC2)c2ccncc2)c1 (configuration not stated)	-22	5%[57.1 µM]	-8%	-4	1%[57.1 µM]	?	5	7%	45µM*
CCCCC(NC(=O)CCc1c(C)c2cc3c4c(oc3c(C)c2oc1=O)CCCC4)C(=O)O (configuration not stated)	18	8%	4%	0	-6%	46µM*	-8	-7%	25µM*
Cc1nc2ccc(NC(=O)N3CCSCC3)cc2s1	-11	13%[57.1 µM]	66%	0	23%[57.1 µM]	6%	·	·	·
SMILES	Giardia kill	TrxR1 substrate	BRCA1 expr up	IL-2 act	TrxR1 inh	IDH1 R132H inh	IDH1 autofl	WT IDH1 inh	IDH1 R132H conf
CC(=O)N1CCc2c(sc3c2c(=O)n(-c2ccccc2)c(=O)n3Cc2cccc(C(F)(F)F)c2)C1	·	-2%	-2%	·	5%	22µM*	-12	7.9µM*	11µM*
Cn1c2ccccc2c(=O)c2c(=O)n(C3CCCCC3)c(-c3cccs3)nc21	-1	1%	-54%	-2	16%	37µM*	12	-21%	16µM*
CC(C)C[C@H](NC(=O)c1[nH]cnc1C(=O)N[C@@H](C)c1ccccc1)C(=O)OC(C)(C)C	3	-11%	-83%	-4	-9%	18µM*	7	-14%	20µM*
COc1ccc(-c2c(C)nc(N)nc2-c2ccc(OC)cc2O)cc1	0	4%	-27%	2	8%[57.1 µM]	8%	·	·	·
CC(=O)NC1C(=O)N(CCN2CCOCC2)c2ccc(Cl)cc21 (configuration not stated)	-16	0%	-22%	0	-2%	41µM*	5	?	-118%
O=c1[nH]c2ccccc2nc1/C=C/c1ccc(O)cc1	-8	-7%[57.1 µM]	?	3	-12%[57.1 µM]	7%	·	·	·
COc1ccc(Br)cc1/C=N/NC(=O)c1nc(-c2ccccc2)n2c1CCCCC2	3	-4%	-40%	0	1%	?	3	1%	?
CCc1nc(C)cn1S(=O)(=O)c1ccc(Cl)c(Cl)c1OC	·	-5%	·	·	5%	13%	·	·	·
